From the supplement of paper PMC6555819

How the values were obtained:
Experiment in all cases: PBM binding z-score (relative to random genomic background probes); higher = stronger binding; sequences stand for … in GC…GCGATTGACAGCGTAGAATGAAGG
[1] = system: FXR:RXRa (NR concentration 270 nM, RXRa partner concentration 90 nM)
Method in brief: (§1)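 Binding buffer was PBS pH 7.4 with 2% milk, 0.02% Triton X-100, 1 mM DTT, 0.2 mg/mL BSA and 0.4 mg/ml salmon testes DNA. In it, ligand-free nuclear receptor dimers were incubated 1 h on custom Agilent 4×180K protein-binding microarrays carrying double-stranded probes. Antibodies against each partner (one per run) detected binding, and z-scores were calculated against random background probes after regression normalization of scanned fluorescence.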

[2] = system: LXRa:RXRa (NR concentration 270 nM, RXRa partner concentration 90 nM)
Method in brief: as §1

[3] = system: LXRa homodimer (NR concentration 270 nM)
Method in brief: as §1

[4] = system: LXRb:RXRa (NR concentration 270 nM, RXRa partner concentration 90 nM)
Method in brief: as §1

[5] = system: LXRb homodimer (NR concentration 270 nM)
Method in brief: as §1

[6] = system: PPARa:RXRa (NR concentration 270 nM, RXRa partner concentration 90 nM)
Method in brief: as §1

[7] = system: PPARg:RXRa (NR concentration 180 nM, RXRa partner concentration 90 nM)
Method in brief: as §1

[8] = system: PPARg:RXRa 270nM:90nM, anti-RXR (NR concentration 270 nM, RXRa partner concentration 90 nM)
Method in brief: as §1

[9] = system: PPARg:RXRa 30nM:10nM, anti-RXR (NR concentration 30 nM, RXRa partner concentration 10 nM)
Method in brief: as §1

[10] = system: PPARg:RXRa 90nM:30nM, anti-RXR (NR concentration 90 nM, RXRa partner concentration 30 nM)
Method in brief: as §1

Sequence | PBM binding z-score [1] | PBM binding z-score [2] | PBM binding z-score [3] | PBM binding z-score [4] | PBM binding z-score [5] | PBM binding z-score [6] | PBM binding z-score [7] | PBM binding z-score [8] | PBM binding z-score [9] | PBM binding z-score [10]
CCAGACAGGTGAAATGTAACTCAGTCTGGTACGC | 0.0255 | -0.0223 | -0.367 | 0.217 | 0.0964 | 0.949 | 1.12 | 1.5 | 0.324 | 1.07
TCATATAGGTATAGGTGAAAGTCGAACGATATGA | 0.449 | 0.366 | -0.346 | 0.177 | -0.47 | 1.42 | 1.72 | 2.44 | 3.51 | 3.05
CCTAGCGGGCCAGGGTCACTCAAGCATTTCGCTT | 2.02 | 1.7 | -0.501 | 1.75 | -1.09 | 3.22 | 0.585 | 1.45 | -0.704 | 0.334
CATACAGGGTCAGCTAGGCGAGAGTAGGGACGGC | 4.5 | 2.84 | -0.0386 | 2.08 | 0.134 | 4.19 | 2.92 | 2.91 | 0.767 | 1.75
CCTTACGGGTCCAGGTTATAGCACGGGTGGTACG | -0.118 | -0.304 | -0.277 | -0.566 | -1.29 | -0.292 | 0.168 | -0.847 | -0.404 | -0.604
TTATCAAGGTGAAGGTCGTTGATCCCTCTGTAGA | 2.51 | 1.93 | 0.076 | 1.75 | -0.0841 | 3.01 | 2.92 | 3.88 | 2.1 | 3.49
CCAGACAGGTGAGAAGGTCACTCAGCCTCGATTA | 2.4 | 2.53 | 0.729 | 2.7 | -0.075 | 3.65 | 2.01 | 3.07 | 0.629 | 1.98
GCGACGGGGGCAAAGCAGGTTACCATAAGGTTGG | 3.46 | 4.5 | 0.414 | 4.42 | 5.27 | 4 | 1.96 | 3.58 | 1.84 | 3.04
ACTAGCAGGCCAAGTTTGGGTAACTCAAACAAAG | -0.442 | -0.634 | -0.575 | -0.304 | -0.8 | -0.339 | -0.414 | -0.541 | -0.687 | -0.687
AGAATGAGGTTAAGATGAGGGAAACAGAATACAT | 2.41 | 2.35 | 0.0375 | 1.84 | 0.124 | 3.52 | 2.55 | 2.24 | 1.31 | 1.78
CCTATTAGTTGACCATAACGGCAACCGAAGCTCG | 0.455 | 0.697 | 0.909 | 0.584 | 0.966 | 0.199 | 0.702 | 0.486 | 0.219 | 0.318
AGAACGAGGGCACGCTGATTTGATAGCAGAGTAG | 0.707 | 0.541 | -0.464 | 0.172 | -0.795 | 2.31 | 2.24 | 1.79 | 0.45 | 1.1
CAAACTAGGTCAAGGTCAAAGTGGGTTTGTGCCA | 6.71 | 5.42 | 3.68 | 4.73 | 1.29 | 6.04 | 9.42 | 7.89 | 6.5 | 8.27
ATCGAAACGTCGAGGTGAGTATAGAGAAAGGGAA | -0.226 | -0.343 | -0.626 | -0.525 | -0.471 | -0.00336 | 0.304 | -0.503 | 0.3 | -0.335
ATCCAAAGGTCGAAGGTGAGTATACCCACCCGAA | 5.05 | 4.12 | 0.34 | 3.2 | 0.577 | 4.95 | 5.19 | 5.37 | 2.53 | 4.33
AGAACGAGGGCACGCTGAGTTGATAGCAGAGTAG | 0.783 | 0.47 | -0.551 | 0.0516 | -0.876 | 2.36 | 2.01 | 1.79 | 0.0193 | 0.94
AGAATGAGGTTATACGTAGATCTGGGAAGAAAGT | 2.02 | 1.53 | -0.23 | 1.2 | -0.294 | 3.14 | 1.88 | 2 | 0.653 | 1.38
TAGCCTATGTCAGATCGGGCCAGTATACGCTATA | -0.25 | -0.56 | -0.38 | -0.651 | -0.818 | -0.546 | 0.0766 | -0.557 | -0.477 | -0.278
TCTTGTAGATCAACAGGAAGTTAAGAAAGATCGA | 0.112 | 0.0523 | -0.395 | -0.15 | -0.422 | 0.364 | 0.0673 | 1.13 | 2.73 | 1.58
ATCTCTAGGTAAGACTCAATTCAGTGAAGAACGC | 0.446 | 0.482 | 0.559 | 0.00858 | 0.847 | 0.0535 | 0.199 | 0.208 | 0.402 | 0.378
CGAACTAGGGCATTGACAGGACAGTGAATAGTAA | 0.151 | 0.0251 | 0.031 | -0.0451 | -0.654 | 2.23 | 3.32 | 2.68 | 0.522 | 1.83
TCTTGTAGATGAACAGGAGGTTAAGAAAGATCGA | 0.551 | 0.82 | -0.0533 | 0.712 | -0.35 | 0.923 | 0.119 | 1.32 | 2.89 | 2.02
TCATATAGTTAATACAGGTGAAAGTCGGCATCTA | 1.36 | 1.88 | 0.641 | 1.3 | 0.448 | 1.8 | 1.13 | 2.41 | 4.54 | 3.7
AGCCAAAGTTCACTAGGTAACGTAAGATTCAGCT | 4.84 | 4.92 | 2.67 | 2.81 | 0.629 | 4.51 | 5.95 | 5.78 | 3.24 | 5.12

Sequence | PBM binding z-score [1] | PBM binding z-score [2] | PBM binding z-score [3] | PBM binding z-score [4] | PBM binding z-score [5] | PBM binding z-score [6] | PBM binding z-score [7] | PBM binding z-score [8] | PBM binding z-score [9] | PBM binding z-score [10]
CCTACTGGGCCACGCAAGGTCATTGATTCAGTGA | 2.92 | 3.83 | 2.79 | 2.39 | -0.438 | 3.32 | 2.94 | 3.26 | 1.18 | 2.34
ATCTCTAGGTAAAAGTTTAGTGAATCCCGAGGAT | 0.336 | 0.276 | 0.317 | 0.0669 | 1.09 | 2.34 | 3.7 | 4.99 | 2.89 | 5.11
ATCTCTAGATAACCAAGTTCAGTGAATGCCGAAC | 0.0637 | 0.348 | 0.591 | 0.348 | 0.0515 | -0.00769 | 0.236 | -0.141 | 0.124 | -0.0247
CCAGACAGGTGAAAGGAAACTCAGTCTGGTACGC | -0.00156 | -0.109 | -0.46 | -0.0929 | -0.489 | 0.52 | 0.81 | 1 | -0.0154 | 0.657
GCTTACGGGTCAAAGTTTATAGCATGAATAGAAT | 6.86 | 4.62 | 0.38 | 4.67 | 0.532 | 6.2 | 9.24 | 8.11 | 7.16 | 8.84
CGAACTAGGTCATCAAGGACAGTGAATACATTGA | 3.45 | 2.23 | 0.477 | 1.76 | -0.245 | 4.53 | 7.15 | 6.3 | 3.43 | 5.6
GCTAGTTGGTCAGTAAAAGGTCACTCACCGGTCG | 2.88 | 3.91 | 4.1 | 3.49 | 0.861 | 3.87 | 1.93 | 4.19 | 1.77 | 3.49
AGAACGAGGGCACGCTGAGTTGATAGCCGAGTAG | 0.799 | 0.509 | -0.574 | 0.154 | -0.961 | 2.17 | 2.04 | 1.7 | -0.0721 | 0.936
GCCCGGAGGACAAGGTCAGAGCTTTGTCCGTAGA | 1.63 | 1.41 | -0.287 | 1.05 | -1.25 | 1.98 | -0.107 | 0.592 | -0.793 | -0.158
CCAAGTTGGTCAGGAGGTCACACACCGGATATGA | 3.68 | 3.62 | 1.69 | 3.38 | 0.316 | 4.43 | 3.8 | 4.03 | 1.85 | 2.97
ATCTCTAGGTAAAGATAGTTCAGTAAATGCAAAT | 0.492 | 4.09 | 0.589 | 1.27 | 0.936 | 0.78 | 0.749 | 0.691 | 0.403 | 0.563
TCTTGTAGATCAAAGGTTAAGAACGCCGAAGCCT | 2.02 | 2.28 | 0.21 | 2.16 | 0.138 | 4.96 | 8.19 | 7.86 | 7.43 | 8.26
CCGACCGGGGCAAGGTTACCATAACGCACAGCCA | 0.591 | 1.02 | -0.0287 | 0.604 | -0.88 | 1.3 | 1.3 | 1.18 | -0.0517 | 0.495
CCTCGCAGGACAGAAGGTCAGAGCTGTCCGCTTT | 1.07 | 1.44 | 0.197 | 1.13 | -0.678 | 1.86 | -0.29 | 0.666 | -0.929 | 0.0497
TCTCGGAGGACACGAAAGGTCCGAGCTCGACATC | 0.78 | 0.222 | -0.359 | -0.21 | -0.97 | 0.254 | 0.0516 | 0.627 | 1.98 | 1.28
ATCTCTAGGCAAAAGTTCAGTGAATCCCGAGGAT | 0.235 | 0.757 | 0.751 | 0.584 | 0.319 | 2.96 | 5.41 | 6.14 | 5.06 | 6.01
TTGCCTAGGTCAGATCGGGCCAGTATACGCTATA | 2.67 | 1.04 | -0.621 | 0.692 | -0.831 | 1.51 | 0.532 | 0.852 | -0.179 | 0.0126
ATCTCTAGGTAATGATAGTTCAGTGAATGCAAAT | 0.391 | 3.56 | 0.99 | 0.864 | 0.755 | 0.625 | 0.774 | 0.986 | 0.371 | 0.513
TCTTGTAGATCAACAGGAGGTTAAAAAAGATCGA | 0.243 | 2 | 0.321 | 1.34 | -0.17 | 1.54 | 0.116 | 1.59 | 2.66 | 2.31
TAGCCTAGGTCATTCAGGGGCCAGGATAGAAAGC | 4.96 | 3.81 | 0.311 | 2.77 | 0.864 | 3.69 | 2.2 | 2.42 | 0.232 | 1.26
TGAATGGGGTTAAAGATCAGGGAACGTGGCGTCG | 5.11 | 3.48 | 0.361 | 4.01 | 3.3 | 5.61 | 6.88 | 7.24 | 5.21 | 7.51
ACTTACGGGTCAACGAGCTTATAGCACGCGTATA | 6.23 | 3.9 | 0.0459 | 3.55 | 0.744 | 5.49 | 4.76 | 5.05 | 1.71 | 3.6
ACTACTTGGTCAGCTGAGGTCACACACAATTCGG | 3.83 | 3.9 | 3.15 | 3.97 | 1.27 | 3.76 | 2.24 | 2.68 | 0.841 | 1.7
CCTACTGGGCCCAAAAGGTCATTGATGCCGATAA | 4.23 | 4.84 | 3.68 | 4.62 | 0.521 | 4.61 | 1.78 | 3.47 | 0.593 | 2.69
